From the supplement of paper PMC8728848
About 410 targets per protein were measured; listed, in parts, are those with the strongest signals and a random draw of the rest.

Key:
Assay in all cases: glycan array binding signal (z-score within array); higher = stronger binding
Settings in all cases: glycan notation: IUPAC condensed, linker removed
[1] = target: Glc(a1-4)Glc(a1-4)Glc(a1-4)Glc
In short: (§1)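 Glycan array binding is given as a within-array Z-score, which can be read as non-binding when negative. The arrays, 3228 of them, came from the Consortium for Functional Glycomics database and were retained only where the protein sequence was available. Z-scores were averaged across arrays of the same protein sequence at different concentrations or buffers and across linkers.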

[2] = target: GlcNAc(a1-4)Gal(b1-3)GlcNAc
In short: as §1

[3] = target: GlcNAc(a1-4)Gal(b1-4)GlcNAc(b1-3)Gal(b1-4)Glc
In short: as §1

[4] = target: GlcNAc(b1-2)Man(a1-3)[GlcNAc(b1-2)Man(a1-6)]Man(b1-4)GlcNAc(b1-4)GlcNAc
In short: as §1

[5] = target: GlcNAc(b1-2)[GlcNAc(b1-6)]Man(a1-6)[GlcNAc(b1-2)Man(a1-3)]Man(b1-4)GlcNAc(b1-4)GlcNAc
In short: as §1

[6] = target: GlcNAc(b1-3)Gal(b1-4)GlcNAc(b1-2)[GlcNAc(b1-3)Gal(b1-4)GlcNAc(b1-6)]Man(a1-6)[GlcNAc(b1-3)Gal(b1-4)GlcNAc(b1-2)Man(a1-3)]Man(b1-4)GlcNAc(b1-4)GlcNAc
In short: as §1

[7] = target: GlcNAc(b1-3)Gal(b1-4)GlcNAc(b1-3)[GlcNAc(b1-3)Gal(b1-4)GlcNAc(b1-3)]GalNAc
In short: as §1

[8] = target: Man(a1-2)Man(a1-3)[Man(a1-2)Man(a1-6)]Man(a1-6)[Man(a1-2)Man(a1-2)Man(a1-3)]Man
In short: as §1

[9] = target: Man(b1-4)GlcNAc
In short: as §1

[10] = target: Neu5Ac(a2-3)Gal(b1-3)GlcNAc(b1-2)Man(a1-3)[Neu5Ac(a2-3)Gal(b1-3)GlcNAc(b1-2)Man(a1-6)]Man(b1-4)GlcNAc(b1-4)GlcNAc
In short: as §1

[11] = target: Neu5Ac(a2-3)Gal(b1-3)GlcNAc(b1-4)Gal(b1-4)Glc
In short: as §1

[12] = target: Neu5Ac(a2-3)Gal(b1-4)GlcNAc(b1-3)Gal(b1-4)GlcNAc(b1-3)Gal(b1-4)GlcNAc
In short: as §1

[13] = target: Neu5Ac(a2-3)Gal(b1-4)GlcNAc(b1-6)[Gal(b1-3)]GalNAc
In short: as §1

[14] = target: Neu5Ac(a2-3)Gal(b1-4)[Fuc(a1-3)]GlcNAc(b1-3)Gal(b1-4)[Fuc(a1-3)]GlcNAc(b1-3)Gal(b1-4)[Fuc(a1-3)]GlcNAc
In short: as §1

[15] = target: Neu5Ac(a2-3)[Neu5Ac(a2-6)]GalNAc
In short: as §1

[16] = target: Neu5Ac(a2-6)Gal(b1-4)GlcNAc(b1-2)[Neu5Ac(a2-6)Gal(b1-4)GlcNAc(b1-6)]Man(a1-6)[Neu5Ac(a2-6)Gal(b1-4)GlcNAc(b1-2)Man(a1-3)][GlcNAc(b1-4)]Man(b1-4)GlcNAc(b1-4)GlcNAc
In short: as §1

[17] = target: Neu5Ac(a2-6)Gal(b1-4)GlcNAc(b1-3)Gal(b1-3)GlcNAc
In short: as §1

[18] = target: Neu5Ac(a2-6)Gal(b1-4)GlcNAc(b1-3)Gal(b1-4)GlcNAc(b1-6)[Gal(b1-3)]GalNAc
In short: as §1

[19] = target: Neu5Ac(a2-6)Gal(b1-4)GlcNAc(b1-3)Gal(b1-4)[Fuc(a1-3)]GlcNAc(b1-3)Gal(b1-4)[Fuc(a1-3)]GlcNAc
In short: as §1

[20] = target: Neu5Ac(a2-6)Gal(b1-4)GlcNAc(b1-3)[Neu5Ac(a2-6)Gal(b1-4)GlcNAc(b1-6)]GalNAc
In short: as §1

[21] = target: Neu5Ac(a2-6)Gal(b1-4)GlcNAc(b1-6)[Gal(b1-3)]GalNAc
In short: as §1

[22] = target: Neu5Ac(a2-6)GlcNAc(b1-4)GlcNAc
In short: as §1

[23] = target: Neu5Ac(a2-6)GlcNAc(b1-4)GlcNAc(b1-4)GlcNAc
In short: as §1

[24] = target: Neu5Ac(a2-8)Neu5Ac(a2-3)Gal(b1-4)Glc
In short: as §1

[25] = target: Neu5Ac(a2-8)Neu5Ac(a2-8)Neu5Ac(a2-3)Gal(b1-4)Glc
In short: as §1

[26] = target: Neu5Ac(a2-8)Neu5Gc(a2-3)Gal(b1-4)GlcNAc
In short: as §1

[27] = target: Neu5Gc(a2-3)Gal(b1-4)GlcNAc(b1-3)Gal(b1-4)GlcNAc(b1-2)Man(a1-3)[Neu5Gc(a2-3)Gal(b1-4)GlcNAc(b1-3)Gal(b1-4)GlcNAc(b1-2)Man(a1-6)]Man(b1-4)GlcNAc(b1-4)GlcNAc
In short: as §1

[28] = target: Neu5Gc(a2-8)Neu5Gc(a2-6)Gal(b1-4)GlcNAc
In short: as §1

B1: SfaEH (Escherichia coli), Q1RDG5 (protein)
chain: LLCRNNQTGQVFNSGDTSFRVNVSPVVQYDKSISVLDLSQLVSCQNEDSTGQNYDYLKILKGSGFSPALDTKTYGRLDFTSRPTGYARQLPLQFDLQVTEAFYQYGVWKPFPAKLYLYPAPGVFGKVINNGDLLATLYVNKFSTKGQEAGERNFTWRFYATNDVYIQTGTCRVSSNNVKVDLPSYPGGPVTVPLTVRCDQTQSVSYTLSGPVTGSGNTVFANTAASGSGGVGIQLSDNVGPVPAGQPRSLGQVGSSPVSLGLKASYALTGQASPTPGAVQSVINVTFSYN
glycan array binding signal (z-score) [1]: -0.651 | glycan array binding signal (z-score) [2]: -0.403 | glycan array binding signal (z-score) [3]: -0.748 | glycan array binding signal (z-score) [4]: 0.345 | glycan array binding signal (z-score) [5]: -0.668 | glycan array binding signal (z-score) [6]: 2.3 | glycan array binding signal (z-score) [7]: 0.026 | glycan array binding signal (z-score) [8]: 0.008 | glycan array binding signal (z-score) [9]: -0.49 | glycan array binding signal (z-score) [10]: -0.547 | glycan array binding signal (z-score) [11]: -0.421 | glycan array binding signal (z-score) [12]: 7.11 | glycan array binding signal (z-score) [13]: 2.32 | glycan array binding signal (z-score) [14]: 0.9 | glycan array binding signal (z-score) [15]: 3.69 | glycan array binding signal (z-score) [16]: -0.534 | glycan array binding signal (z-score) [17]: -0.233 | glycan array binding signal (z-score) [18]: 0.079 | glycan array binding signal (z-score) [19]: -0.154 | glycan array binding signal (z-score) [20]: 2.22 | glycan array binding signal (z-score) [21]: 0.841 | glycan array binding signal (z-score) [22]: -0.508 | glycan array binding signal (z-score) [23]: 1.19 | glycan array binding signal (z-score) [24]: 0.69 | glycan array binding signal (z-score) [25]: 0.437 | glycan array binding signal (z-score) [26]: -0.786 | glycan array binding signal (z-score) [27]: -0.442 | glycan array binding signal (z-score) [28]: 2.33
